42 compounds from PubChem BioAssay AID2240 (Broad Institute, 2010) can be followed below.

In all, about 37,000 compounds went through this assay and about 100 (0.27%) were called active. Shown is part of a subset that was picked to be rich in actives. Unmarked numbers belong to inactive results. No stated cut-off is given here; in the data, active means inhibition above about 85%; inconclusive means no clear call, values can overlap the other calls; inactive means below about 68%.

A short description of this test: blocks MITF activity, primary screen, MITF inhibitor project, cell-based, luminescence (AID 2240).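 Further: human melanocyte line stably carrying TRPM1 promoter luciferase reporter.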 The note with it: TRPM1 promoter luciferase, 24 h, stronger effect = higher value, concentration not given here.
Consider `COc1ccc(S(=O)(=O)Nc2ccc3c(c2)C(=O)N([C@@H](C)CO)C[C@@H](C)[C@@H](CN(C)S(C)(=O)=O)O3)cc1`, for which the inhibition was 2.87%.
Consider `C[C@@H]1CN([C@H](C)CO)C(=O)c2cccc(N(C)C)c2O[C@H]1CN(C)S(=O)(=O)c1cn(C)cn1`, for which the inhibition is 8.04%.
Regarding `C[C@@H]1CCCCO[C@@H](CN(C)C)[C@@H](C)CN([C@H](C)CO)C(=O)c2cc(N(C)C)ccc2O1`, the inhibition is 5.75%.
Take `C[C@@H]1CN([C@@H](C)CO)C(=O)c2cc(NC(=O)Nc3cccc4ccccc34)ccc2O[C@H]1CN(C)Cc1ccc(Cl)c(Cl)c1`: the inhibition was 18.2%.
Take `O=C(CN1C(=O)COc2ccc(Cl)cc21)Nc1ccc(N2CCOCC2)cc1`: the inhibition was -7.45%.
Consider `C[C@H]1CN([C@@H](C)CO)C(=O)Cc2cc(NC(=O)C3CC3)ccc2O[C@H]1CN(C)C(=O)Nc1ccc(C(F)(F)F)cc1`, for which the inhibition is -4.89%.
`O=C(c1nc2ncccn2n1)N(Cc1ccccc1)Cc1ccccc1`: the inhibition is 3.11%.
`COc1ccccc1NC(=O)CSc1ncc(-c2ccccc2)nn1`: the inhibition was -3.76%.
Then `Cc1noc(C)c1NC(=O)Nc1ccc2c(c1)C(=O)N([C@@H](C)CO)C[C@@H](C)[C@H](CN(C)Cc1ccc(C(F)(F)F)cc1)O2`, with -0.382%; and `Cc1noc(C)c1NC(=O)N(C)C[C@@H]1Oc2ccc(NC(=O)C3CC3)cc2C(=O)N([C@H](C)CO)C[C@@H]1C`, with -4.76%; and `COc1ccc(CCNc2nc(-c3cccc(NC(C)=O)c3)cs2)cc1OC`, with 15.8%.
Regarding `COc1ccc(CN(C)C[C@@H]2Oc3ccc(NS(=O)(=O)c4cn(C)cn4)cc3C(=O)N([C@@H](C)CO)C[C@H]2C)cc1`, the inhibition is -13%.
With `CN(C)c1ccc(NC(=O)CN(C)S(=O)(=O)c2ccc(Br)cc2)cc1` the figure was -8.87%.
With `CNC[C@@H]1Oc2c(NC(=O)Nc3ccc(OC)cc3)cccc2C(=O)N([C@@H](C)CO)C[C@@H]1C` the figure was -2.63%; with `COc1ccc(S(=O)(=O)N(C)C[C@H]2Oc3ccc(NC(=O)C4CC4)cc3CC(=O)N([C@@H](C)CO)C[C@@H]2C)cc1`, -12.4%.
`COc1ccc(NC(=O)N(C)C[C@H]2Oc3c(NC(=O)C4CC4)cccc3C(=O)N([C@@H](C)CO)C[C@@H]2C)cc1`: the inhibition was 0.647%.
Take `C[C@@H]1CN([C@H](C)CO)C(=O)Cc2cc(NC(=O)NC3CCCCC3)ccc2O[C@H]1CN(C)S(=O)(=O)c1ccc(Cl)cc1`: the inhibition was -10.5%.
Then `CN(CC(=O)Nc1ccc(Br)cc1)S(=O)(=O)c1ccc2ccccc2c1`, with 11%; and `CC(=O)Nc1ccc(NC(=O)CN(c2ccc(I)cc2)S(C)(=O)=O)cc1`, with -73.1%; and `C[C@H]1CN([C@@H](C)CO)C(=O)c2cc(NC(=O)NC3CCCCC3)ccc2O[C@@H]1CN(C)C(=O)Nc1cccc2ccccc12`, with 10.4%.
As to `Cc1ccc(C)c(NC(=O)CCC(=O)O)c1`, the inhibition is -5.62%.
With `C[C@H](CO)N1C[C@H](C)[C@H](CN(C)C(=O)Nc2ccc(C(F)(F)F)cc2)Oc2ccc(NC(=O)Nc3ccccc3)cc2C1=O`, the inhibition was 43%.
Regarding `C[C@@H]1CN([C@H](C)CO)C(=O)c2cc(NC(=O)NC3CCCCC3)ccc2O[C@@H]1CN(C)S(C)(=O)=O`, the inhibition was 1.34%.
As for `O=C(CCCN1C(=O)c2ccccc2C1=O)Nc1cccc2c1CCCC2`, the inhibition is -8.57%.
Turning to `CNC[C@H]1Oc2ccc(NC(=O)C3CCCCC3)cc2C(=O)N([C@H](C)CO)C[C@@H]1C`, the inhibition was 4.94%.
Consider `COc1ccc(NC(=O)CSC2CC(=O)N(c3ccc(F)cc3)C2=O)cc1` (configuration not stated), for which the inhibition is -4.35%.
For `Cc1noc(C)c1NC(=O)Nc1ccc2c(c1)C(=O)N([C@H](C)CO)C[C@H](C)[C@@H](CN(C)C(=O)Nc1ccc(C(F)(F)F)cc1)O2`, the inhibition is -13.6%.
As for `Cc1ccc(NC(=O)CSc2nc3ccccc3s2)cc1[N+](=O)[O-]`, the inhibition was -10%.
With `COc1ccc(S(=O)(=O)Nc2ccc3c(c2)CC(=O)N([C@H](C)CO)C[C@H](C)[C@H](CN(C)C(=O)Nc2ccccc2)O3)cc1`, the inhibition is -16.9%.
As to `O=C(CSc1nccc(=O)[nH]1)Nc1ccc([N+](=O)[O-])cc1`, the inhibition is -3.55%.
With `CCCN1C(=O)C(NS(=O)(=O)c2ccc(N)cc2)(C(F)(F)F)C(C(=O)OC)=C1C` (configuration not stated), the inhibition was 5.23%.
Regarding `C[C@@H]1CN([C@@H](C)CO)C(=O)c2cccc(NS(=O)(=O)c3cn(C)cn3)c2O[C@H]1CN(C)Cc1ccc(Cl)c(Cl)c1`, the inhibition is -17%.
For the compound `COc1cc([N+](=O)[O-])ccc1NC(=S)NCc1cc(C)n(C)n1`, the inhibition is -13.2%.
Regarding `C[C@@H]1CN([C@H](C)CO)C(=O)c2cccc(NS(=O)(=O)c3ccc(Cl)cc3)c2O[C@@H]1CN(C)C(=O)Nc1cccc2ccccc12`, the inhibition is 38.8%.
With `C[C@H]1CN([C@@H](C)CO)C(=O)c2cc(NC(=O)c3ccncc3)ccc2O[C@H]1CN(C)Cc1ccc(C(=O)Nc2ccccc2N)cc1` the figure was 20.5%.
With `C[C@@H]1CN([C@@H](C)CO)C(=O)c2cccc(NC(=O)c3nc4ccccc4s3)c2O[C@@H]1CN(C)Cc1ccc(Cl)c(Cl)c1` the figure was 10.3%; with `C[C@H]1CN([C@@H](C)CO)C(=O)Cc2cc(NS(C)(=O)=O)ccc2O[C@@H]1CN(C)CC1CC1`, -11.8%.
On to `CCN(c1ccccc1)S(=O)(=O)c1ccc(C)cc1`, for which the inhibition is 12.9%.
Then `C[C@@H]1CN([C@@H](C)CO)C(=O)Cc2cc(NC(=O)Cc3ccccc3)ccc2O[C@@H]1CN(C)Cc1ccc(Oc2ccccc2)cc1`, with 41.7%; and `C[C@H]1CN([C@@H](C)CO)C(=O)Cc2cc(NS(=O)(=O)c3cccs3)ccc2O[C@@H]1CN(C)S(=O)(=O)c1cn(C)cn1`, with -7.83%; and `CC(C)NC(=O)Nc1ccc2c(c1)C(=O)N([C@H](C)CO)C[C@H](C)[C@@H](CN(C)CC1CCCCC1)OCCCC[C@@H](C)O2`, with 0.663%.
Turning to `Cc1ccc(S(=O)(=O)Nc2ccc3c(c2)C(=O)N([C@@H](C)CO)C[C@@H](C)[C@H](CN(C)Cc2ccc(C(F)(F)F)cc2)O3)cc1`, the inhibition is 24.8%.

The inhibition is the relative decrease from the control value, in per cent.
